Assay results reported in PubChem BioAssay (Tox21).
Results filed as inconclusive are left out. The source made the active and inactive calls. The call rests on the fitted dose curve.
On the % scale 0 is the no-effect control and ±100 the full control effect.

Assay: qHTS assay for small molecule agonists of the p53 signaling pathway - cell viability (AID 651633);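 further: p53RE-bla HCT reporter cells with a stable beta-lactamase p53 reporter; nearly all actives have a fitted effect of over 30% in size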
Conditions: p53RE-bla HCT-116 viability, ATP luminescence, 16 h; series mostly up to 83.3 µM
Excerpt: National Center for Advancing Translational Sciences [NCATS]
NIH Chemical Genomics Center [NCGC]
U.S. Environmental Protection Agency [EPA]
National Institutes of Environmental Health Sciences [NIEHS]
National Toxicology Program [NTP]
U.S. Food and Drug Administration [FDA]
p53, a tumor suppressor protein, is activated following cellular insult, including DNA damage and other cellular stresses. The activation of p53 regulates cell fate by inducing DNA repair, cell cycle arrest, apoptosis, or cellular senescence. The activation of p53, therefore, is a good indicator of DNA damage and other cellular stresses. […] The activation of the reporter gene under culture conditions can be detected by fluorescence intensity. This cell line was used to screen the Tox21 compound library in a 1536-well plate format and to identify agonists that activate the p53 signaling pathway.
Tox21 Assay Protocol Summary:
The p53RE-bla cells were dispensed at 4,000 cells/5 ul/well in 1536-well black wall/clear bottom plates using a Multidrop dispenser. After the assay plates were incubated at a 37 C/5% CO2 incubator for 5 hours, 23 nL of compounds dissolved in DMSO, positive controls or DMSO only was transferred to the assay plate by a pin tool. The plates were incubated at 37 C for 16 hours. After 1 uL of LiveBLAzerTM B/G FRET substrate was added using a Flying Reagent Dispenser, the plates were incubated at room temperature for 2 hours, and fluorescence intensity was measured by an Envision plate reader.
For cell viability readout that measures cytotoxicity, 4 ul/well of CellTiter-Glo reagent was added into the assay plates using a Flying Reagent Dispenser. After 30 min incubation at room temperature, the luminescence intensity in the plates was measured using a ViewLux plate reader.
In the case of `COC(=O)CC(C)=O`, the outcome is reported as “inactive”.
For `CCCCCCCCS(=O)(=O)Cl`, the outcome was “inactive”.
In the case of `c1ccc([C@H]2CN3CCSC3=N2)cc1`, the outcome is reported as “inactive”.
For `C/C=C(\C)C#N`, the outcome was “inactive”.
With `C[C@](N)(Cc1ccc(O)cc1)C(=O)O` the outcome was “inactive”.
With `CN1CCC(=C2c3ccccc3CC(=O)c3sccc32)CC1` the outcome was “inactive”.
With `COC(=O)NN` the outcome was “inactive”.
With `CCCCCCCCCCCCCCCCC` the outcome was “inactive”.
With `CCOC(=O)[C@H](CCc1ccccc1)N[C@@H](C)C(=O)N1[C@H](C(=O)O)C[C@@H]2CCC[C@@H]21` the outcome was “inactive”.
With `O=C1CCCC(=O)C1` the outcome was “inactive”.
With `CN(C)CCCN1c2ccccc2CCc2ccc(Cl)cc21` the outcome was “inactive”.
With `FC(F)OC(Cl)C(F)(F)F` (stereo not given) the outcome was “inactive”.
With `NC(CSCC(=O)O)C(=O)O` (stereo not given) the outcome was “inactive”.
For `Cc1ccc(C#N)cc1`, the outcome was “inactive”.
In the case of `CC(=O)CC(C)(C)C1CCCCC1`, the outcome is reported as “inactive”.
With `CC[N+](C)(C)c1cccc(O)c1` the outcome was “inactive”.
In the case of `C[C@H]1C[C@@H](O)CC(C)(C)C1`, the outcome is reported as “inactive”.
With `COCCCOCCCOC` the outcome was “inactive”.
With `CCCCCCCCCCCCCC=O` the activity change, negative = cytotoxicity was 18.4% [at 8.08 µM] (inactive).
In the case of `ClC(Cl)(Br)Br`, the outcome is reported as “inactive”.
For `NC(=O)c1ccc([N+](=O)[O-])cc1`, the outcome was “inactive”.
In the case of `CCCCCCCCCCCCN(CCCCCCCCCCCC)CCCCCCCCCCCC`, the outcome is reported as “inactive”.
In the case of `CCCCOCCOCCOCCCC`, the outcome is reported as “inactive”.
With `NS(=O)(=O)c1ccccc1Cl` the outcome was “inactive”.
In the case of `N=C(N)c1ccc(OCCCOc2ccc(C(=N)N)cc2)cc1`, the outcome is reported as “inactive”.
With `CCCCCCOC(=O)CCCCC(=O)OCCCCCC` the outcome was “inactive”.
With `Cc1cccc(C)c1NC(=O)C(C)N` (stereo not given) the outcome was “inactive”.
In the case of `CCC(=O)OC(C)c1ccccc1` (stereo not given), the outcome is reported as “inactive”.
With `CCOC(=O)c1c(C)n(C)c2ccc(O)cc12` the outcome was “inactive”.
For `Cn1c(N)c(N=O)c(=O)n(C)c1=O`, the outcome was “inactive”.
With `CCN1CCC[C@H]1CNC(=O)c1cc(S(N)(=O)=O)ccc1OC` the outcome was “inactive”.
In the case of `C=C1CC[C@H]2C[C@@H]1C2(C)C`, the outcome is reported as “inactive”.
For `FC1(F)C(F)(F)C(F)(F)C2(F)C(F)(F)C(F)(F)C(F)(F)C(F)(F)C2(F)C1(F)F` (stereo not given), the outcome was “inactive”.
In the case of `CC(C)CNCC(C)C`, the outcome is reported as “inactive”.
With `O=C(O)Cc1ccc(CCNS(=O)(=O)c2ccc(Cl)cc2)cc1` the outcome was “inactive”.
With `COC(=O)c1cc(C(=O)OC)cc(S(=O)(=O)O)c1` the outcome was “inactive”.
In the case of `CC(=O)OCC(CCn1cnc2cnc(N)nc21)COC(C)=O`, the outcome is reported as “inactive”.
For `CCSC(=O)N(CC(C)C)CC(C)C`, the outcome was “inactive”.
With `C=COCC1CCC(CO)CC1` (stereo not given) the outcome was “inactive”.
With `CC(C)(c1ccc(O)cc1)c1ccc(O)cc1` the outcome was “inactive”.
